This is an account of results in PubChem BioAssay (NCI).

The structures appear in SMILES notation. About 83,000 compounds went through this panel and 20% of them were active in at least one assay; those are over-represented in the sample as a whole.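 For each line, cells grew in 96-well plates with the test compound present at a single concentration for 48 hours.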 Calls of active or inactive are those of the source. Rule for the calls: active = growth percent below 10; inactive = the rest.

This assay relates to HCT-116 colon. Description: NCI-60 one-dose screen, 48 h (100 = growth as untreated, 0 = no growth, -100 = all killed). To be noted: 10 µM unless noted.
Regarding `CC1(C)CC(=O)C2=C(C1)C(c1ccc(Cl)cc1)n1ncc(C#N)c1N2` (stereo not given), the growth is 98.4% (inactive). As for `CCOC(=O)C1=C(CCl)N(C)C(=O)NC1c1ccc2c(c1)OCO2` (stereo not given), the growth was 19.1% (inactive). As to `COc1ccc(-c2cc(C(=O)N3N=C(c4ccc(N)cc4)CC3c3ccc(Cl)cc3)c3ccccc3n2)cc1` (stereo not given), the growth is 15.6% (inactive).

Take `Cn1cc(-c2csc(-c3cn(C)c4ccccc34)n2)c2cnccc21`: the growth was -74.6% (active). In the case of `CC(C)c1ccc2c(c1)CC[C@H]1[C@](C)(C(=O)OCC#CCN3CCCC3)CCC[C@]21C` it was 48.5% (inactive); in that of `Cc1cc(=O)n(C(=S)Nc2ccc(Cl)cc2)c2cc(O)ccc12`, 96% (inactive); in that of `O=C1Nc2ccc(Cl)cc2/C1=C/c1ccc[nH]1`, 87.1% (inactive). Take `COc1nc(/C=C\Nc2ccc3c(c2)OCCOCCOCCOCCO3)nc(OC)n1`: the growth was 95.2% (inactive). Regarding `CC1=C2CC/C(C)=C/CC[C@]3(C)O[C@H]3CC/C(C)=C/[C@H]2OC1`, the growth was 101% (inactive). In the case of `CCN1C(=O)N(CC)C2C1NN=c1s/c(=C\c3ccc(OC)cc3)c(=O)n12` (stereo not given) it was 9.53% (active). Regarding `Cc1nn(C)c2ncnc(N/N=C/c3cccc(O)c3O)c12`, the growth is 18% (inactive).

For `CC(C)C1C2=C(NCCN1C(=O)c1ccncc1)C(C)(C)N(Cc1ccccc1)C2=O` (stereo not given), the growth was 92.8% (inactive).

As for `CN(C)c1ccc(C(=S)c2ccc(N(C)C)cc2)cc1`, the growth is 57.8% (inactive). In the case of `CSc1ccc(N2C(=N)C(=S)N(c3ccc(C)cc3)C2=O)cc1` it was 93.7% (inactive).

With `CCOC(=O)C/C(=N\Nc1cc(=O)[nH]c2ccc(C)cc12)C(=O)OCC`, the growth was 99.7% (inactive). Regarding `Clc1ccc(Nc2ncc(Cc3cccc(Cl)c3Cl)s2)cc1`, the growth was 92.8% (inactive). Turning to `CCOC(=O)c1nnn(-c2no[n+]([O-])c2-c2ccc(OC)cc2)c1COc1cccc2cccnc12`, the growth was 9.49% (active). Consider `NC(=O)c1ccccc1OCC(=O)Nc1ccc(Cl)c(Cl)c1`, for which the growth was 100% (inactive).

With `C=C1CC[C@@H]2C(C)(C)[C@H](O)CC[C@@]2(C)[C@@H]1COc1ccc2ccc(=O)oc2c1`, the growth is 64.1% (inactive).

With `O=S(Nc1ccccc1)c1ccc(Cl)cc1` (stereo not given), the growth is 92.1% (inactive). In the case of `COc1cccc(-c2cn3nc(-c4cn(C)c5ccccc45)sc3n2)c1`, the growth was 91.7% (inactive). For `COc1cc2c(cc1-c1c(C)noc1C)ncc1nc(CN3CCOCC3)n([C@H](C)COC(F)F)c12`, the growth is 41.3% (inactive). With `CN1c2ccccc2S(=O)(=O)n2c(SCC(=O)Nc3nc4ccc(F)cc4s3)nnc21`, the growth was 110% (inactive). In the case of `O=S(=O)(Nc1cc(Sc2nc3ccccc3s2)c(O)c2ccccc12)c1ccc2ccccc2c1`, the growth is 90.6% (inactive).

As to `Cn1c(C#N)ccc1-c1ccc(F)c(NC(=O)c2ccc(F)cc2)c1`, the growth is 77.4% (inactive).
